Assay [1] can be described thus: Tanguay_ZF_120hpf_SWIM_legacy: (Legacy) Oregon State University Tanguay Lab 120 Hour Post-fertilization zebrafish Assay for Swim Bladder Malformation (AID 2283654).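 Also: swim bladder malformation in each larva scored yes or no under brightfield.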 The essentials: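 Embryos lacking chorions were exposed individually and statically to test chemical from 6 to 120 hpf at 28C, with 0.64% DMSO as vehicle. At 120 hpf, swim bladder malformation was recorded as present or absent by brightfield microscopy.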

Assay [2] is described as follows: Tanguay_ZF_120hpf_TRUN_legacy: (Legacy) Oregon State University Tanguay Lab 120 Hour Post-fertilization zebrafish Assay for Truncated Body (AID 2283655). The procedure, abridged:
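Tropical 5D wild-type embryos, dechorionated with pronase at 4 hpf, were placed singly in wells at 6 hpf and statically exposed at 28C until 120 hpf, final DMSO 0.64%. Truncated body was scored present/absent by brightfield microscopy.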

Read-out in assay [3]: ABC Transporter (ABCB1), ABCB1 (gene 5243)
The experiment in a line: CLD_ABCB1_6hr: CellzDirect (CLD) Gene Expression Assay for ABC Transporter (ABCB1) at 6 hours (AID 2283659).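 Also: hits raise ABCB1 transcript above the DMSO vehicle baseline.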 The essentials:
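Primary human hepatocytes (two donor preparations) dosed daily for two days with chemicals at multiple concentrations, 0.2% DMSO vehicle; harvested 6 h post-dose. ABCB1 mRNA induction quantified by qNPA chemiluminescence; gain-of-signal fitted versus DMSO.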

Read-out in assay [4]: Broad substrate specificity ATP-binding cassette transporter ABCG2 (Homo sapiens) (UniProt Q9UNQ0)
The assay can be described thus: CLD_ABCG2_6hr: CellzDirect (CLD) Gene Expression Assay for ABC Transporter (ABCG2) at 6 hours (AID 2283660). The essentials:
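Primary human hepatocytes dosed daily with chemicals at multiple concentrations (0.2% DMSO vehicle), harvested 6 h after dosing. ABCG2 mRNA induction read by quantitative nuclease protection assay (qNPA) chemiluminescence; gain of signal fitted against DMSO baseline.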

A short description of assay [5]: Tanguay_ZF_120hpf_TR_legacy: (Legacy) Oregon State University Tanguay Lab 120 Hour Post-fertilization zebrafish Assay for Touch Response (AID 2283667). The essentials: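 5D WT embryos; static exposure to 120 hpf, 28C, sealed/dark; DMSO 0.64% v/v final. TR scored present/absent; dead embryos excluded. Pos ctrl 5uM trimethyltin chloride.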
Read-out in assay [6]: xenobiotic metabolism (CYP1A1), CYP1A1 (gene 1543)
The experiment in a line: CLD_CYP1A1_6hr: CellzDirect (CLD) Gene Expression Assay for xenobiotic metabolism (CYP1A1) at 6 hours (AID 2283661).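 As to AC50: potency for transcript induction above DMSO vehicle baseline.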 The essentials: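 Primary human hepatocytes from two donors, compound versus 0.2% DMSO vehicle. CYP1A1 mRNA measured 6 h after dosing by quantitative nuclease protection assay with chemiluminescent read-out; induction fitted relative to DMSO, cytotoxicity flagged by microscopy.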

Read-out in assay [7]: xenobiotic metabolism (CYP1A2), CYP1A2 (gene 1544)
The assay can be described thus: CLD_CYP1A2_6hr: CellzDirect (CLD) Gene Expression Assay for xenobiotic metabolism (CYP1A2) at 6 hours (AID 2283663).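 As to AC50: potency is for induction meaning a rise in mRNA above DMSO.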 The essentials: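 Primary human hepatocytes from two donor preparations, dosed daily with multiple concentrations in 0.2% DMSO and harvested at 6 h. CYP1A2 mRNA induction measured by chemiluminescent qNPA, gain of signal fitted against DMSO; cytotoxicity flagged morphologically.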

Read-out in assay [8]: glucuronosyltransferase (UGT1A1), UGT1A1 (gene 54658)
The assay can be described thus: CLD_UGT1A1_6hr: CellzDirect (CLD) Gene Expression Assay for glucuronosyltransferase (UGT1A1) at 6 hours (AID 2283672). The essentials: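 Primary human hepatocytes from two donor preparations, dosed with fresh solutions in 0.2% DMSO, harvested at 6 h. UGT1A1 mRNA measured by qNPA chemiluminescence; induction fitted upward versus DMSO.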

Read-out in assay [9]: xenobiotic metabolism (CYP1A1), CYP1A1 (gene 1543)
The experiment in a line: CLD_CYP1A1_24hr: CellzDirect (CLD) Gene Expression Assay for xenobiotic metabolism (CYP1A1) at 24 hours (AID 2283673).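 Also: CYP1A1 mRNA level by quantitative nuclease protection with chemiluminescence.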 The essentials:
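Primary human hepatocytes dosed daily with fresh solutions in 0.2% DMSO vehicle. mRNA measured at 24 h by quantitative nuclease protection assay with chemiluminescence; gain-of-signal fit versus DMSO, with morphology-based cytotoxicity flags.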

Read-out in assay [10]: ABC Transporter (ABCB11), ABCB11 (gene 8647)
The experiment in a line: CLD_ABCB11_6hr: CellzDirect (CLD) Gene Expression Assay for ABC Transporter (ABCB11) at 6 hours (AID 2283675).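 Also: hits raise ABCB11 mRNA level so AC50 marks induction.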 The procedure, abridged:
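Human primary hepatocytes (two donor preparations) given fresh chemical daily at multiple concentrations, vehicle 0.2% DMSO. ABCB11 mRNA induction measured 6 h after dosing by qNPA chemiluminescence versus DMSO; cytotoxicity annotated from morphology.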

Read-out in assay [11]: ABC Transporter (ABCB11), ABCB11 (gene 8647)
The experiment in a line: CLD_ABCB11_24hr: CellzDirect (CLD) Gene Expression Assay for ABC Transporter (ABCB11) at 24 hours (AID 2283674; active = hit-call score of the fitted dose curve at least 0.9, where 1 is the maximum; inactive = score below 0.9). The essentials:
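Primary human hepatocytes were dosed daily for two days, with 0.2% DMSO vehicle. ABCB11 mRNA induction was measured at 24 hours by quantitative nuclease protection assay with chemiluminescence. Gain of signal was fitted relative to DMSO.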

Read-out in assay [12]: sulfotransferase (SULT2A), SULT2A1 (gene 6822)
The assay can be described thus: CLD_SULT2A_6hr: CellzDirect (CLD) Gene Expression Assay for sulfotransferase (SULT2A) at 6 hours (AID 2283669).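 Also: hits raise transcript level above the DMSO vehicle baseline.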 The procedure, abridged: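 Primary human hepatocytes from two donor preparations were dosed daily with chemicals or 0.2% DMSO and harvested at 6 h. Transcript induction read by qNPA chemiluminescence, fitted for gain of signal relative to DMSO; morphology-based cytotoxicity annotated.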

Read-out in assay [13]: solute carrier (SLC22A6), SLC22A6 (gene 9356)
The experiment in a line: LTEA_HepaRG_SLC22A6: Life Technologies and Expression Analysis (LTEA) Assay for solute carrier (SLC22A6) using HepaRG (AID 2283653; active = hit-call score of the fitted dose curve at least 0.9, where 1 is the maximum; inactive = score below 0.9). As to conditions: mRNA level, 48 h; actives raise or lower the signal. The essentials:
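Differentiated human HepaRG cells were exposed for 48 h in serum-free induction medium to eight concentrations (top 100 uM, half-log steps, 0.5% DMSO), in duplicate. SLC22A6 mRNA was quantified by qRT-PCR, normalised to ACTB, GAPDH and POLR2A, and fitted bidirectionally against DMSO.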

Read-out in assay [14]: solute carrier (SLC10A1), SLC10A1 (gene 6554)
The experiment in a line: LTEA_HepaRG_SLC10A1: Life Technologies and Expression Analysis (LTEA) Assay for solute carrier (SLC10A1) using HepaRG (AID 2283657; active = hit-call score of the fitted dose curve at least 0.9, where 1 is the maximum; inactive = score below 0.9). To be noted: mRNA level, 48 h; actives raise or lower the signal. The procedure, abridged: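 Transcript levels were measured by qRT-PCR after human HepaRG cells received test chemical for 48 hours, up to 100 uM in half-log dilutions. Values come from bidirectional concentration-response fitting relative to 0.5% DMSO vehicle.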

Read-out in assay [15]: matrix metalloproteinase-1 (MMP1), MMP1 (gene 4312)
The assay can be described thus: LTEA_HepaRG_MMP1: Life Technologies and Expression Analysis (LTEA) Assay for matrix metalloproteinase-1 (MMP1) using HepaRG (AID 2283658; active = hit-call score of the fitted dose curve at least 0.9, where 1 is the maximum; inactive = score below 0.9). As to conditions: mRNA level, 48 h; actives raise or lower the signal. The essentials:
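Differentiated HepaRG cells, plated 48 h then switched to serum-free induction medium, were exposed in duplicate for 48 h to eight half-log concentrations up to 100 uM in 0.5% DMSO; MMP1 mRNA measured by qRT-PCR, normalized to ACTB, GAPDH, POLR2A.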

Read-out in assay [16]: Cytochrome P450 (CYP24A1_1), CYP24A1 (gene 1591)
The assay can be described thus: LTEA_HepaRG_CYP24A1_1: Life Technologies and Expression Analysis (LTEA) Assay for Cytochrome P450 (CYP24A1_1) using HepaRG (AID 2283671; active = hit-call score of the fitted dose curve at least 0.9, where 1 is the maximum; inactive = score below 0.9). To be noted: mRNA level, 48 h; actives raise or lower the signal. The essentials: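 In this test, gene induction or suppression of CYP24A1 in human HepaRG liver cells is measured by qRT-PCR after 48 h chemical treatment (eight concentrations, maximum 100 uM). Values are fitted bidirectionally relative to DMSO.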

Records with an inconclusive call do not appear. Activity calls are given as the source filed them. The calls were made as follows, unless noted: active = hit-call score of the fitted dose curve at least 0.9, where 1 is the maximum; inconclusive = response in the unintended direction; inactive = score below 0.9.

8 compounds from PubChem BioAssay (EPA / NIEHS) can be followed below.

What is called AC50 is the concentration giving half of the maximal activity seen.

Broad substrate specificity ATP-binding cassette transporter ABCG2 (Homo sapiens), sequence (Q9UNQ0 whole entry, looked up): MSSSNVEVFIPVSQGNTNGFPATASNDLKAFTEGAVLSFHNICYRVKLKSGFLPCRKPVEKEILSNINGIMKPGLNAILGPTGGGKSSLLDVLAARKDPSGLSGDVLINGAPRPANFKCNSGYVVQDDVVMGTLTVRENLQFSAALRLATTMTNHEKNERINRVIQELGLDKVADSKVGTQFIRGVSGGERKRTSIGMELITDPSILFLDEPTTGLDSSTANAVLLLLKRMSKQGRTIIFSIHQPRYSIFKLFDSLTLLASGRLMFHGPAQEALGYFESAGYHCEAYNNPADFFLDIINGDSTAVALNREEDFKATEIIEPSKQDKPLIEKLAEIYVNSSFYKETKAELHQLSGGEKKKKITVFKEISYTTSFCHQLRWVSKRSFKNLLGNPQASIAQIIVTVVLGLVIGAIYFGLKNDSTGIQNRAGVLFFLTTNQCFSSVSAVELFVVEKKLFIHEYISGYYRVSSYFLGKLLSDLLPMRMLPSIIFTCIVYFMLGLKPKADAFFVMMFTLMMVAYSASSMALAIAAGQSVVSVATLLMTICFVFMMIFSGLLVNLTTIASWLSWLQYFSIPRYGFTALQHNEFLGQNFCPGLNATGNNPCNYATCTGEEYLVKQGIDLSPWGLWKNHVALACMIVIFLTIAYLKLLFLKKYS

In the case of `Cc1ccc(N=CN(C)C=Nc2ccc(C)cc2C)c(C)c1`, the compound was classed as inactive in assay [1], in assay [2], in assay [3], in [4] and in assay [5].
Take `CC(C)(C)C(=O)C(Oc1ccc(Cl)cc1)n1cncn1` (stereo unspecified): the outcome in [1], in assay [2], in assay [3], in assay [4], in assay [5] and in assay [8] was inactive. For the same compound, the outcome in [10] was inactive. Further, the half-maximal activity concentration (AC50) in assay [6] was 3.97 µM (active); in assay [7], 12.4 µM (active); in assay [9], 9.03 µM (active).
Take `COCc1cnc(C2=NC(C)(C(C)C)C(=O)N2)c(C(=O)O)c1` (stereo unspecified): the result in assay [1], in [2], in [3], in assay [4], in [5] and in assay [8] was inactive. For the same compound, the result in assay [11] and in assay [10] was inactive.
Regarding `CC1(C)CON(Cc2ccccc2Cl)C1=O`, the compound was called inactive in assay [1], in assay [2], in assay [3], in assay [4], in assay [6] and in assay [5]. In addition, the compound was classed as inactive in [8], in assay [9] and in assay [10].
Take `CC1(C)CCC(=Cc2ccc(Cl)cc2)C1(O)Cn1cncn1` (stereo unspecified): the compound was called inactive in assay [1], in assay [2], in assay [3], in assay [4], in assay [7] and in assay [5]. Besides, the compound was classed as inactive in assay [12] and in assay [10].
Take `COP(=O)(OC)O/C(C)=C/C(=O)N(C)C`: the compound was classed as inactive in [1], in [2], in assay [3], in assay [4], in [5] and in [11]. Moreover, the compound was classed as inactive in assay [10].
As for `CCCCC(C#N)(Cn1cncn1)c1ccc(Cl)cc1` (stereo unspecified), the result in assay [13], in assay [1], in assay [15], in assay [3], in [7] and in [12] was inactive. Moreover, the call in assay [16] was inactive. The AC50 in assay [2] is 48 µM (active); in [14] it was 83.9 µM (active); in assay [5], 50.7 µM (active).
With `CC(C)N1C(=O)N(c2ccccc2)CSC1=NC(C)(C)C`, the call in [1], in assay [2], in assay [3], in [4], in assay [6] and in assay [7] was inactive. The result in assay [5], in assay [11] and in assay [10] was inactive.
